The results in this text go back to PubChem BioAssay AID588511 (Johns Hopkins Ion Channel Center, 2011).

Hit rate of the full screen: of about 310,000 compounds, about 3,600 (1.2%) were called active.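 Rule for the calls: active = ratio plate-corrected score three or more library SD toward inhibition, starting fluorescence score within five deviations; inactive = the rest.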 The sample as a whole holds a higher share of actives than the screen did.

The assay deals with Anoctamin-1 (Mus musculus) (UniProt Q8BHY3). Kind of assay: TMEM16A chloride channel inhibitors, primary screen, cell-based, HTS (AID 588511).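 For normalized B-score (activity score, 25-100; higher = stronger inhibition): score derived from kinetic fluorescence span divided by baseline fluorescence per well.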 The note with it: HEK293 TMEM16A/YFP iodide influx fluorescence, ionomycin; at 10 µM.
Chain of Anoctamin-1 (Mus musculus) (Q8BHY3 whole entry, looked up): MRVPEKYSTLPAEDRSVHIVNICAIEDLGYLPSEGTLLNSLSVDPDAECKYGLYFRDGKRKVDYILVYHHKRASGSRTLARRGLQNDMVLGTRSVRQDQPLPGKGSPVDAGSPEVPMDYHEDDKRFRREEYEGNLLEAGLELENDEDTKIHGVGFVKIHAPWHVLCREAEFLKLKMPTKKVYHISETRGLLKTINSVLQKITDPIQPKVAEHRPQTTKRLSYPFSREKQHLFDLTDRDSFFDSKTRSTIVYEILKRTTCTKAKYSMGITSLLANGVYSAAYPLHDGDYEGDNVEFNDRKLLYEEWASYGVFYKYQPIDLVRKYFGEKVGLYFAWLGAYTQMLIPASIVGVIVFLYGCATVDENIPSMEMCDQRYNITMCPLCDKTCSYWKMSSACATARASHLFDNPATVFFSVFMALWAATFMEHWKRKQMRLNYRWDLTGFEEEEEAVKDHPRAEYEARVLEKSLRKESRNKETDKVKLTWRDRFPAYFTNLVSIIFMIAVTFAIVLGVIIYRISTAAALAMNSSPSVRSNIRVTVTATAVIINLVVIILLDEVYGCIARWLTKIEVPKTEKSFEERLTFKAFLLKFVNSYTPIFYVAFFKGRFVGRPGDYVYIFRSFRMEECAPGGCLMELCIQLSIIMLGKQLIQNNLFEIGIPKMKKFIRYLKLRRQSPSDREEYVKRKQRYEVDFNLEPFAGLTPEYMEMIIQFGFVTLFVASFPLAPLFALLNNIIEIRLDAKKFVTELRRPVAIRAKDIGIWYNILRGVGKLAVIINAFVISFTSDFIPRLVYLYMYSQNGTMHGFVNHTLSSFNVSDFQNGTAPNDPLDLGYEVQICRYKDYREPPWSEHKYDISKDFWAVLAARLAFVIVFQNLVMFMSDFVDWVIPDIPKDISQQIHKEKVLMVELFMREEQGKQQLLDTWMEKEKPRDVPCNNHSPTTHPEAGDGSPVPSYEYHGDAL
Turning to `CCCCCn1c(=O)c(C(=O)NCc2ccccn2)c(O)c2ccccc21`, the normalized B-score (activity score, 25-100; higher = stronger inhibition) is 25 (active).

For `CCOC(=O)C1CN(C)CCC1=O` (stereo not given), the normalized B-score (activity score, 25-100; higher = stronger inhibition) entry was “inactive”. Under `CCCCCCCCCCCCn1ccc(=N)cc1` stands 25 (active); under `CN(C)S(=O)(=O)c1cc(C(=O)N2CCC(C(=O)O)(c3ccccc3)CC2)ccc1Cl`, “inactive”; under `CC1(C)C(c2ccccc2)=NC(c2cccnc2)=[N+]1[O-]`, “inactive”. In the case of `CCN(CC)C(=O)c1ccc(NC(=O)c2sccc2-c2ccccc2)cc1`, the normalized B-score (activity score, 25-100; higher = stronger inhibition) result is “inactive”. The value for `O=c1[nH]c(=O)n(-c2ccccc2)c(O)c1C=NC12CN3CN(CN(C3)C1)C2` was “inactive”; that for `CCOc1cccc(=NC2CCCCC2)c2c(C)[nH]c(C)c12` was 25 (active); that for `O=[N+]([O-])c1ccc(C2C3C(c4ccccc4)=NC4(CCCCC4)N32)cc1` (stereo not given) was “inactive”. Under `CCCCn1c(=O)c(C(=O)Nc2ccccc2Cl)c(O)c2ccccc21` stands “inactive”; under `c1ccc(CCNC2CCCCCC2)cc1`, “inactive”. The value for `CCCCCn1c(=O)c(C(=O)NCc2ccccc2)c(O)c2ccccc21` was “inactive”; that for `COc1ccc(-c2nn(CCC#N)cc2C(=O)Nc2ccc(C(C)=O)cc2)cc1` was “inactive”; that for `CCN(CC)P(=O)(Oc1cccc(C)c1)N(CC)CC` was “inactive”. As to `COc1ccccc1NC(=O)N1C[C@@H]2C[C@@H](C1)c1cccc(=O)n1C2`, the normalized B-score (activity score, 25-100; higher = stronger inhibition) result was “inactive”. As for `O=C(Cn1c(=O)n(CC2CS2)c2ccccc21)N1CCCCC1` (stereo not given), the normalized B-score (activity score, 25-100; higher = stronger inhibition) entry was “inactive”. Under `COc1ccc(-n2c(-c3ccccc3)nc3ccccc3c2=O)cc1` stands “inactive”; under `Cc1ccc(P(=S)(c2ccc(C)o2)N2CCOCC2)o1`, “inactive”. Under `CCN(CC)C(=O)c1ccc(NC(=O)c2cc(-n3cnnc3)ccc2Cl)cc1` stands 100 (active); under `Nc1ccc(C(=O)N/N=C2/CN3CCC2CC3)cc1`, “inactive”.
